The other results are listed elsewhere or left out. Entries that show only a call come without a potency. Inconclusive results are not listed. Active and inactive are the calls of the source. Calls come from the whole dose curve; as a rule, active = well fitted inhibition curve with a large enough effect; inconclusive = small, poorly fitted or top-dose-only effect; inactive = no such curve, though single readings can be large or run the other way.
Test: qHTS Assay for Inhibitors of Hepatitis C Virus (HCV): Cytotoxicity Counterscreen for Cherry-picked Compounds
From the text: Hepatitis C virus (HCV) infects about 200 million people in the world. Many infected people progress to chronic liver disease including cirrhosis with a risk of developing liver cancer. To date, there is no effective vaccine for hepatitis C. Current therapy based on interferon is only effective in about half of the patients and is associated with significant adverse effects. The fraction of people with HCV who can complete a successful treatment is estimated to be no more than 10 percent. Recent development of direct-acting antivirals against HCV, such as protease and polymerase inhibitors, is promising but still requires combination with peginterferon and ribavirin for maximal efficacy. In addition, these agents are associated with high rate of resistance and many have significant side effects. Due to the lack of a culture system for infectious HCV, the search for new HCV drugs has been greatly hampered. […] High-throughput screening (HTS) with an infectious HCV system would cover the complete spectrum of potentially druggable targets in all stages of HCV lifecycle, and would have more biological relevance than other cell-based assays. […]
Cells were plated in a 1536-wel tissue culture grade plates at a final concentration of 1,000 cells/well (3 uL volume). […] The luminescence signal was read for 15 sec using the PerkinElmer ViewLux plate reader.
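Note: 44 h compound exposure; nearly all actives have a fitted effect of over 55% in size.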

SMILES	Potency
CC[N+]1(C)CCCC(OC(=O)C(O)(c2ccccc2)c2ccccc2)C1 (configuration not stated)	inactive
CC1=CC(=Cc2sc3ccccc3[n+]2C)C=C(C)O1	7.05 µM (active)

From PubChem BioAssay AID720576 (National Center for Advancing Translational Sciences (NCATS), 2013)
